# Reference: the supplement of paper PMC8728848
# Shown is part of a subset that was picked to be rich in the strongest signals.
# Key:
# Assay in all cases: glycan array binding signal (z-score within array); higher = stronger binding
# Conditions in all cases: glycan notation: IUPAC condensed, linker removed
# [1] = target: Fuc(a1-2)Gal(b1-3)GalNAc(a1-3)[Fuc(a1-2)]Gal(b1-4)GlcNAc
# Outline: (§1)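 From the Consortium for Functional Glycomics database, 3228 arrays were curated, keeping only those whose protein sequence was available. Binding is given as a within-array Z-score averaged across arrays sharing a protein sequence and across linkers. Negative Z-scores can be read as non-binding.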
# [2] = target: Fuc(a1-2)Gal(b1-3)GalNAc(b1-3)Gal(a1-4)Gal(b1-4)Glc
# Outline: as §1
# [3] = target: Fuc(a1-2)Gal(b1-3)GalNAc(b1-4)[Neu5Ac(a2-3)]Gal(b1-4)Glc
# Outline: as §1
# [4] = target: Fuc(a1-2)Gal(b1-3)GlcNAc(b1-3)[Fuc(a1-2)Gal(b1-3)GlcNAc(b1-6)]GalNAc
# Outline: as §1
# Fuc(a1-2)Gal(b1-4)Glc6S = target: Fuc(a1-2)Gal(b1-4)Glc6S
# Outline: as §1
# Fuc(a1-2)Gal6S(b1-4)Glc = target: Fuc(a1-2)Gal6S(b1-4)Glc
# Outline: as §1
# [5] = target: Fuc(a1-2)[Gal(a1-3)]Gal(b1-3)GalNAc
# Outline: as §1
# [6] = target: Fuc(a1-2)[Gal(a1-3)]Gal(b1-4)GlcNAc(b1-3)[Fuc(a1-2)[Gal(a1-3)]Gal(b1-4)GlcNAc(b1-6)]GalNAc
# Outline: as §1
# [7] = target: Fuc(a1-2)[Gal(a1-4)]Gal(b1-4)GlcNAc
# Outline: as §1
# [8] = target: Fuc(a1-2)[GalNAc(a1-3)]Gal(b1-4)GlcNAc(b1-2)Man(a1-3)[Fuc(a1-2)[GalNAc(a1-3)]Gal(b1-4)GlcNAc(b1-2)Man(a1-6)]Man(b1-4)GlcNAc(b1-4)GlcNAc
# Outline: as §1
# [9] = target: Fuc(a1-2)[GalNAc(a1-3)]Gal(b1-4)GlcNAc(b1-3)Gal(b1-4)GlcNAc(b1-3)Gal(b1-4)GlcNAc
# Outline: as §1
# [10] = target: Gal(a1-3)[Gal(a1-4)]Gal(b1-4)GlcNAc
# Outline: as §1
# [11] = target: Gal(b1-3)GlcNAc(a1-6)Gal(b1-4)GlcNAc
# Outline: as §1
# Gal(b1-3)GlcNAc6S = target: Gal(b1-3)GlcNAc6S
# Outline: as §1
# [12] = target: Gal(b1-3)[Neu5Ac(a2-6)]GlcNAc(b1-4)Gal(b1-4)Glc
# Outline: as §1
# [13] = target: Gal(b1-3)[Neu5Ac(b2-6)]GalNAc
# Outline: as §1
# Gal(b1-4)Glc6S = target: Gal(b1-4)Glc6S
# Outline: as §1
# [14] = target: Gal(b1-4)GlcNAc(b1-2)Man(a1-3)Man(b1-4)GlcNAc(b1-4)GlcNAc
# Outline: as §1
# [15] = target: Gal(b1-4)GlcNAc(b1-2)[Gal(b1-4)GlcNAc(b1-6)]Man(a1-6)[Gal(b1-4)GlcNAc(b1-2)Man(a1-3)]Man(b1-4)GlcNAc(b1-4)[Fuc(a1-6)]GlcNAc
# Outline: as §1
# [16] = target: Gal(b1-4)GlcNAc(b1-2)[Gal(b1-4)GlcNAc(b1-6)]Man(a1-6)[GlcNAc(b1-4)][Gal(b1-4)GlcNAc(b1-2)Man(a1-3)]Man(b1-4)GlcNAc(b1-4)GlcNAc
# Outline: as §1
# [17] = target: Gal(b1-4)GlcNAc(b1-3)Gal(b1-4)GlcNAc(b1-3)[Gal(b1-4)GlcNAc(b1-3)Gal(b1-4)GlcNAc(b1-6)]GalNAc
# Outline: as §1
# [18] = target: Gal(b1-4)GlcNAc(b1-3)Gal(b1-4)GlcNAc(b1-6)[Gal(b1-3)]GalNAc
# Outline: as §1
# [19] = target: Gal(b1-4)GlcNAc(b1-3)GalNAc
# Outline: as §1
# Gal6S(b1-4)Glc6S = target: Gal6S(b1-4)Glc6S
# Outline: as §1
# GalNAc(b1-4)GlcNAc = target: GalNAc(b1-4)GlcNAc
# Outline: as §1
# Glc(b1-4)Glc = target: Glc(b1-4)Glc
# Outline: as §1
# [20] = target: GlcNAc(a1-4)Gal(b1-3)GlcNAc
# Outline: as §1
# [21] = target: GlcNAc(b1-2)[GlcNAc(b1-6)]Man(a1-6)[GlcNAc(b1-4)][GlcNAc(b1-2)Man(a1-3)]Man(b1-4)GlcNAc(b1-4)GlcNAc
# Outline: as §1
# [22] = target: GlcNAc(b1-3)Gal(b1-4)GlcNAc(b1-6)[Gal(b1-3)]GalNAc
# Outline: as §1
# [23] = target: GlcNAc(b1-3)[GlcNAc(b1-6)]Gal(b1-4)GlcNAc
# Outline: as §1
# Kdn(a2-3)Gal(b1-3)GalNAc = target: Kdn(a2-3)Gal(b1-3)GalNAc
# Outline: as §1
# Man(a1-2)Man(a1-3)Man = target: Man(a1-2)Man(a1-3)Man
# Outline: as §1
# [24] = target: Man(a1-2)Man(a1-3)[Man(a1-6)]Man(a1-6)[Man(a1-2)Man(a1-3)]Man(b1-4)GlcNAc(b1-4)GlcNAc
# Outline: as §1
# [25] = target: Man(a1-3)[Man(a1-6)]Man(a1-6)[Man(a1-3)]Man
# Outline: as §1
# [26] = target: Neu5Ac(a2-3)Gal(b1-3)GlcNAc
# Outline: as §1
# [27] = target: Neu5Ac(a2-3)Gal(b1-3)GlcNAc(b1-3)Gal(b1-4)GlcNAc
# Outline: as §1
# [28] = target: Neu5Ac(a2-3)Gal(b1-3)GlcNAc(b1-6)GalNAc
# Outline: as §1
# [29] = target: Neu5Ac(a2-3)Gal(b1-4)GlcNAc(b1-2)Man(a1-3)[Neu5Ac(a2-6)Gal(b1-4)GlcNAc(b1-2)Man(a1-6)]Man(b1-4)GlcNAc(b1-4)GlcNAc
# Outline: as §1
# [30] = target: Neu5Ac(a2-3)Gal(b1-4)GlcNAc(b1-2)[Neu5Ac(a2-3)Gal(b1-4)GlcNAc(b1-6)]Man(a1-6)[Neu5Ac(a2-3)Gal(b1-4)GlcNAc(b1-2)Man(a1-3)]Man(b1-4)GlcNAc(b1-4)GlcNAc
# Outline: as §1
# [31] = target: Neu5Ac(a2-3)Gal(b1-4)[Fuc(a1-3)]GlcNAc(b1-3)Gal(b1-4)[Fuc(a1-3)]GlcNAc(b1-3)Gal(b1-4)[Fuc(a1-3)]GlcNAc
# Outline: as §1
# [32] = target: Neu5Ac(a2-3)Gal(b1-4)[Fuc(a1-3)]GlcNAc(b1-3)GalNAc
# Outline: as §1
# [33] = target: Neu5Ac(a2-3)Gal(b1-4)[Fuc(a1-3)]GlcNAc(b1-6)[Neu5Ac(a2-3)Gal(b1-3)]GalNAc
# Outline: as §1
# [34] = target: Neu5Ac(a2-3)Gal6S(b1-4)GlcNAc
# Outline: as §1
# Neu5Ac(a2-3)GalNAc = target: Neu5Ac(a2-3)GalNAc
# Outline: as §1
# [35] = target: Neu5Ac(a2-3)[GalNAc(b1-4)]Gal(b1-4)Glc
# Outline: as §1
# [36] = target: Neu5Ac(a2-6)Gal(b1-4)GlcNAc
# Outline: as §1
# [37] = target: Neu5Ac(a2-6)Gal(b1-4)GlcNAc(b1-2)Man
# Outline: as §1
# [38] = target: Neu5Ac(a2-6)Gal(b1-4)GlcNAc(b1-2)[Neu5Ac(a2-6)Gal(b1-4)GlcNAc(b1-4)]Man(a1-3)[GlcNAc(b1-4)][Neu5Ac(a2-6)Gal(b1-4)GlcNAc(b1-2)[Neu5Ac(a2-6)Gal(b1-4)GlcNAc(b1-6)]Man(a1-6)]Man(b1-4)GlcNAc(b1-4)GlcNAc
# Outline: as §1
# [39] = target: Neu5Ac(a2-6)Gal(b1-4)GlcNAc(b1-3)Gal(b1-4)GlcNAc(b1-3)[Neu5Ac(a2-6)Gal(b1-4)GlcNAc(b1-3)Gal(b1-4)GlcNAc(b1-6)]GalNAc
# Outline: as §1
# [40] = target: Neu5Ac(a2-6)Gal(b1-4)GlcNAc(b1-6)GalNAc
# Outline: as §1
# [41] = target: Neu5Ac(a2-6)Gal(b1-4)GlcNAc(b1-6)[Gal(b1-3)GlcNAc(b1-3)]Gal(b1-4)Glc
# Outline: as §1
# [42] = target: Neu5Ac(a2-6)GlcNAc(b1-4)GlcNAc
# Outline: as §1
# [43] = target: Neu5Ac(a2-8)Neu5Ac(a2-8)Neu5Ac(a2-3)[GalNAc(b1-4)]Gal(b1-4)Glc
# Outline: as §1
# [44] = target: Neu5Ac(a2-8)Neu5Gc(a2-3)Gal(b1-4)GlcNAc
# Outline: as §1
# Neu5Gc(a2-6)GalNAc = target: Neu5Gc(a2-6)GalNAc
# Outline: as §1
binder,measurement,setting,value
PX14404-bvu-534-26-534 (Bacteroides vulgatus) (protein) EDPRGKLTPENFFSTQDELNMSIYALYQKVNLSQVYTNMQLPQWQGDDITTNPGSNKQPAAEMDKFAAANNNKGVKDAWNMHYAIVKAANLIIQGASKTPTTQDEINIALGQAKFWRAYAYFTLVRLWGPLPMNLDNVNDDYTKPLSPVEEVYGHIVQDLTEAEAVLPTGYSGSPRFLNGVNVYVTRQAAKSTLAAVYMAMAGWPMNKTEYYAKAAEKAKEVIEGVNRGEYEYKLDKDYKDVYAMSNNYNNETVLGINYSPFVDWAQDSELTSCNQFESLGGWGDAWGEIRFWKEFPDGPRKDATYDPKIRLKDGTLVDWWELKEDGTPVVPEHHPMFSIFSVNWDPASKVNTSAPYDYTKPASQNMCNDHRHRIIRYSEVLLWYAEAKARTGQTDELAFKCLNDVRERAGLEPLTGLSADDLAEAAYKEHGWEVAGYWVALVTRRADQFRMNRLKDTFKERAENTAVEVADGILVKESVEYTNRTWSDNLMYLPYPDMDSQKNPNLVR,glycan array binding signal (z-score),[1],-0.799
same,glycan array binding signal (z-score),[2],0.314
same,glycan array binding signal (z-score),[3],-0.348
same,glycan array binding signal (z-score),[4],2.03
same,glycan array binding signal (z-score),Fuc(a1-2)Gal(b1-4)Glc6S,2.24
same,glycan array binding signal (z-score),Fuc(a1-2)Gal6S(b1-4)Glc,2.73
same,glycan array binding signal (z-score),[5],0.15
same,glycan array binding signal (z-score),[6],0.311
same,glycan array binding signal (z-score),[7],0.074
same,glycan array binding signal (z-score),[8],0.042
same,glycan array binding signal (z-score),[9],-0.561
same,glycan array binding signal (z-score),[10],3.57
same,glycan array binding signal (z-score),[11],-0.215
same,glycan array binding signal (z-score),Gal(b1-3)GlcNAc6S,-0.497
same,glycan array binding signal (z-score),[12],0.099
same,glycan array binding signal (z-score),[13],-1.21
same,glycan array binding signal (z-score),Gal(b1-4)Glc6S,0.084
same,glycan array binding signal (z-score),[14],-0.296
same,glycan array binding signal (z-score),[15],-0.583
same,glycan array binding signal (z-score),[16],-0.45
same,glycan array binding signal (z-score),[17],-0.105
same,glycan array binding signal (z-score),[18],4.7
same,glycan array binding signal (z-score),[19],-0.885
same,glycan array binding signal (z-score),Gal6S(b1-4)Glc6S,3.4
same,glycan array binding signal (z-score),GalNAc(b1-4)GlcNAc,-0.29
same,glycan array binding signal (z-score),Glc(b1-4)Glc,-0.903
same,glycan array binding signal (z-score),[20],0.178
same,glycan array binding signal (z-score),[21],-1.21
same,glycan array binding signal (z-score),[22],-0.575
same,glycan array binding signal (z-score),[23],-0.97
same,glycan array binding signal (z-score),Kdn(a2-3)Gal(b1-3)GalNAc,1.92
same,glycan array binding signal (z-score),Man(a1-2)Man(a1-3)Man,1.24
same,glycan array binding signal (z-score),[24],-0.161
same,glycan array binding signal (z-score),[25],2.67
same,glycan array binding signal (z-score),[26],0.177
same,glycan array binding signal (z-score),[27],-0.891
same,glycan array binding signal (z-score),[28],-0.09
same,glycan array binding signal (z-score),[29],0.576
same,glycan array binding signal (z-score),[30],-0.695
same,glycan array binding signal (z-score),[31],0.228
same,glycan array binding signal (z-score),[32],0.921
same,glycan array binding signal (z-score),[33],3.23
same,glycan array binding signal (z-score),[34],0.553
same,glycan array binding signal (z-score),Neu5Ac(a2-3)GalNAc,0.608
same,glycan array binding signal (z-score),[35],-1.43
same,glycan array binding signal (z-score),[36],0.634
same,glycan array binding signal (z-score),[37],-0.24
same,glycan array binding signal (z-score),[38],-0.206
same,glycan array binding signal (z-score),[39],0.075
same,glycan array binding signal (z-score),[40],0.144
same,glycan array binding signal (z-score),[41],-1.1
same,glycan array binding signal (z-score),[42],-0.51
same,glycan array binding signal (z-score),[43],0.28
same,glycan array binding signal (z-score),[44],12.9
same,glycan array binding signal (z-score),Neu5Gc(a2-6)GalNAc,1.92
